Test systems include T-47D breast; BT-549 breast; MDA-MB-435 melanoma; SW-620 colon; MCF7 breast; HCT-116 colon; HCC-2998 colon; KM12 colon.
Common to all, as to assay: NCI-60 one-dose screen, 48 h (100 = growth as untreated, 0 = no growth, -100 = all killed)
Conditions in all cases: 10 µM unless noted

About 83,000 compounds went through this panel and 20% of them were active in at least one assay; those are over-represented in the sample as a whole.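 Assay: single dose, 48 h. Readout: percent growth (0 = no net growth; negative = cell death). Active: <10.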 Unmarked numbers belong to inactive results. Activity calls are given as the source filed them.

For `COc1cc(C=Nc2oc(-c3ccccc3)c(-c3ccccc3)c2C#N)cc(CN2CCCCC2)c1O`, the growth with T-47D breast was 86.8%; with BT-549 breast, 111%; in the test on MDA-MB-435 melanoma it was 103%; in the test on SW-620 colon it was 104%; in the test with MCF7 breast it was 94%; with HCT-116 colon, 95%. Besides, the growth was 102% in the test on HCC-2998 colon and 100% in the test on KM12 colon.

Take `CSc1nc(NCc2ccccc2)c(C#N)c(-c2cccc([N+](=O)[O-])c2)n1`: the growth with T-47D breast was 82.8%; with BT-549 breast, 95.8%; with MDA-MB-435 melanoma, 99.4%; in the test with SW-620 colon, 96.5%; in the test on MCF7 breast, 91.8%; in the test with HCT-116 colon, 87.1%. The figures for the growth in the test on HCC-2998 colon and with KM12 colon were 107% and 98.2%, respectively.

Consider `CC(O)CN1CC(O)=C(c2nc3ccccc3s2)C1=N` (stereo not drawn), for which the growth with T-47D breast was 104%; in the test with BT-549 breast, 109%; with MDA-MB-435 melanoma, 98.9%; with SW-620 colon, 108%; with MCF7 breast, 96.3%; in the test on HCT-116 colon it was 109%. The growth is 8.02% (active) with HCC-2998 colon and 117% in the test on KM12 colon.

As to `N#C/C(=C\c1ccc(-c2ccc(Cl)c(Cl)c2)o1)c1nc(-c2ccco2)cs1`, the growth with T-47D breast was -21.3% (active); with BT-549 breast it was 109%; in the test on MDA-MB-435 melanoma, 103%; in the test with SW-620 colon it was 103%; in the test with MCF7 breast, 12.5%; in the test on HCT-116 colon, 97.9%. Also, the growth was 0.932% (active) in the test on HCC-2998 colon and 50.6% with KM12 colon.

`O=c1ccccc(-c2ccc(Br)cc2)c1O`: the growth in the test on T-47D breast is 26.7%; with BT-549 breast it was 23.8%; with MDA-MB-435 melanoma, 25.8%; in the test with SW-620 colon, 26.8%; in the test on MCF7 breast, 14.3%; in the test on HCT-116 colon, 18.6%. The growth was 41.5% in the test with HCC-2998 colon and 24.6% with KM12 colon.

Regarding `COc1ccc(C(=O)/C=C/c2cccnc2Nc2cc(OC)c(OC)c(OC)c2)cc1`, the growth with T-47D breast is 44.1%; in the test with BT-549 breast it was 36.3%; in the test on MDA-MB-435 melanoma it was 2.91% (active); with SW-620 colon, -42.5% (active); with MCF7 breast, 12.9%; with HCT-116 colon, 13.7%. Further, the growth with HCC-2998 colon was 22.9%; in the test with KM12 colon, 14%.

Take `COc1ccc(SC2c3ccc(C)cc3Oc3nc(N)c(C#N)c(N)c32)cc1` (stereo not drawn): the growth in the test on T-47D breast was -34.5% (active); with BT-549 breast, -72.9% (active); in the test with MDA-MB-435 melanoma, -69.6% (active); with SW-620 colon it was -65.2% (active); in the test with MCF7 breast, -48.6% (active); with HCT-116 colon it was -64.4% (active). Further, the growth is -78.9% (active) with HCC-2998 colon and 3.92% (active) in the test on KM12 colon.

Consider `COc1ccc(/C=C\c2cc(OC)c(OC)c(OC)c2)cc1OCC(=O)Nc1ccc2nc(C)sc2c1`, for which the growth is 6.4% (active) in the test on T-47D breast; 38% in the test on BT-549 breast; -3.48% (active) in the test on MDA-MB-435 melanoma; 38% with SW-620 colon; 20.6% in the test with MCF7 breast; 23.4% with HCT-116 colon. Besides, the growth in the test on HCC-2998 colon is 86.1%; in the test with KM12 colon it was 19%.

Turning to `CCCCn1cnc2c(Sc3c([N+](=O)[O-])ncn3C)nc(N)nc21`, the growth is 74.1% in the test on T-47D breast; 98.3% with BT-549 breast; 102% in the test on MDA-MB-435 melanoma; 102% in the test with SW-620 colon; 91% in the test with MCF7 breast; 87.3% with HCT-116 colon. Besides, the growth in the test on HCC-2998 colon is 113%; in the test on KM12 colon, 108%.

With `O=C(O)c1c(=O)cccc2ssc12`, the growth is -43% (active) in the test on T-47D breast; 20.2% in the test on BT-549 breast; 23.3% with MDA-MB-435 melanoma; -34.4% (active) with SW-620 colon; -17% (active) with MCF7 breast; 2.36% (active) in the test on HCT-116 colon. The growth in the test with HCC-2998 colon is 13.5%; with KM12 colon, 3.59% (active).

In the case of `CCCCCC(=O)Oc1ccc(/C(=C(\C)c2ccc(OC)cc2)c2ccc(OCCN3CCCCC3)cc2)cc1`, the growth with T-47D breast is 34.8%; in the test with BT-549 breast, 72.6%; with MDA-MB-435 melanoma, 62.6%; in the test with SW-620 colon it was 65.1%; in the test with MCF7 breast, 24.8%; in the test with HCT-116 colon, 53.2%. Besides, the growth was 66.7% with HCC-2998 colon and 52.8% in the test on KM12 colon.

On to `Cc1cc2nc(NC(=O)CN3CCN(CCN4C(=O)c5cccc6cccc(c56)C4=O)CC3)sc2cc1C`, for which the growth in the test with T-47D breast was 83.9%; in the test on BT-549 breast, 86.1%; with MDA-MB-435 melanoma, 91.4%; in the test on SW-620 colon it was 96%; with MCF7 breast, 74.8%; with HCT-116 colon, 74.7%. In addition, the growth in the test on HCC-2998 colon was 101%; in the test on KM12 colon, 92.5%.

For `Cn1c(NCCc2ccc(O)c(O)c2)nc2c1c(=O)n(Cc1ccc(Br)cc1)c(=O)n2C`, the growth in the test with T-47D breast was 53.3%; with BT-549 breast, 73%; in the test with MDA-MB-435 melanoma it was 79%; in the test on SW-620 colon, 81.4%; in the test with MCF7 breast, 80%; in the test on HCT-116 colon, 67.4%. In addition, the results for the growth in the test with HCC-2998 colon and in the test on KM12 colon were 94% and 76%, respectively.

Regarding `COc1cc(-c2nn(C)nc2-c2cc3ccccc3s2)cc(OC)c1OC`, the growth in the test with T-47D breast is 56.5%; in the test on BT-549 breast, 18.8%; in the test with MDA-MB-435 melanoma, -41% (active); in the test with SW-620 colon, 26.7%; in the test with MCF7 breast, 17%; in the test on HCT-116 colon, 15.9%. The growth is 49.4% in the test on HCC-2998 colon and 19.5% in the test on KM12 colon.

Consider `O=C1/C(=C(/c2ccccc2)N2CCOCC2)Cc2ccccc21`, for which the growth with T-47D breast is -34.4% (active); in the test with BT-549 breast, -7.68% (active); in the test with MDA-MB-435 melanoma, 12.6%; with SW-620 colon, 0.554% (active); in the test with MCF7 breast it was 17.9%; with HCT-116 colon, -46.3% (active). The growth in the test with HCC-2998 colon was -71.8% (active); with KM12 colon it was 36.2%.

As for `O=C(CN(C(=O)Cn1c(=O)n2nnnc2c2ccccc21)c1ccccc1C(F)(F)F)Nc1ccc(C(F)(F)F)cc1`, the growth in the test with T-47D breast was 101%; in the test with BT-549 breast it was 95.7%; in the test with MDA-MB-435 melanoma, 105%; with SW-620 colon, 105%; in the test with MCF7 breast, 96.1%; in the test on HCT-116 colon, 95.5%. In addition, the growth was 106% with HCC-2998 colon and 110% with KM12 colon.

The values are drawn from PubChem BioAssay (NCI).
